Each structure is given as a SMILES string. About 1,200 (5%) of roughly 24,000 compounds were called active. Inconclusive results (about 2%) are left out. The rule behind the calls is not given here. These entries were drawn from the full list.

The assay can be described thus: Mycobacterium tuberculosis H37Rv growth inhibition, putative kinase inhibitor library, confirmatory dose response (AID 2842).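 Note: bacteria incubated one week before Alamar blue readout; 0% = bacteria only wells and 100% = bacteria with high antibiotic.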 The following applies: M. tuberculosis H37Rv growth inhibition; CC50: measured here: Vero cell cytotoxicity; inhibition: active compounds read high.
In the case of `O=c1[nH]c(NCc2ccc3c(c2)OCO3)nnc1Cc1ccc(F)cc1`, the inhibition – broadly, the drop in the measured response relative to a control, in per cent – was -0.653% (inactive).

On to `Nc1nc(SCC(=O)Nc2cccc(F)c2)[nH]c(=O)c1NC(=O)c1ccc(F)cc1`, for which the inhibition is -6.89% (inactive).

`COc1ccc(S(=O)(=O)Nc2cc3c4c(c2)CC(=O)N4CCC3)cc1`: the inhibition is 14.8% (inactive).

For `Nc1nc(SCc2cccc(Cl)c2)[nH]c(=O)c1NC(=O)c1ccc(C(F)(F)F)cc1`, the inhibition was -5.65% (inactive).

In the case of `Cc1ccc(Nc2nc(-c3ccc(S(=O)(=O)N4CCC(Cc5ccccc5)CC4)cc3)cs2)cc1`, the inhibition is -2.1% (inactive).

On to `O=C1NC(=O)C(=Cc2nc(-c3ccc(Cl)cc3)n3ccccc23)C(=O)N1`, for which the inhibition was 15.3% (inactive).

`NC(=O)COc1ccc(/C=c2\sc3nc(-c4ccccc4Br)nn3c2=O)cc1`: the inhibition is -6.4% (inactive).

For `Cc1ccc(NC(=O)c2cnc(SCC(=O)N3CCOCC3)n(C)c2=O)cc1`, the inhibition was 11.1% (inactive).

With `COc1ccc(Cl)cc1C(=O)Nc1nnc(-c2ccc(Cl)cc2Cl)s1`, the inhibition was 0.42% (inactive).

With `CC1CCc2c(C(=O)Nc3ccc(OC(F)(F)F)cc3)csc2C1` (stereo not given), the inhibition is 7.32% (inactive).

As to `CCn1c(SCCc2ccccc2)nc2c1c(=O)[nH]c(=O)n2C`, the inhibition is 16.5% (inactive).

Take `O=C(O)c1ccc(Nc2nc(-c3cccnc3)nc3ccccc23)cc1`: the inhibition was 5.44% (inactive).

Take `COc1ccc(OC)c(NC(=O)c2cnc3n(c2=O)CCS3)c1`: the inhibition is 10.9% (inactive).

With `CCOC(=O)c1nn(-c2ccc(F)cc2)c(=O)c2c(NC(=O)C(CC)c3ccccc3)scc12` (stereo not given), the inhibition is -11.7% (inactive).

`O=C(Nc1nc(-c2nc3ccccc3s2)cs1)c1ccc2ccccc2c1`: the inhibition is 3.09% (inactive).

Turning to `Cc1csc(NC(=O)CSc2nnc(CNC(=O)c3cccc(C(F)(F)F)c3)o2)n1`, the inhibition is -15.1% (inactive).

For `COc1cc(C)c(S(=O)(=O)Nc2ccc(-n3c(C)nc4ccccc4c3=O)cc2C)cc1C`, the inhibition was -7.48% (inactive).

As to `O=C(NNc1ncnc2c1cnn2-c1cccc(Cl)c1)c1cccc(Cl)c1`, the inhibition was 85% (inactive).

Regarding `O=C(CSc1nnc2ccc(-c3cccc([N+](=O)[O-])c3)nn12)NCc1ccco1`, the inhibition was 0.47% (inactive).

With `CS(=O)(=O)c1ccc([N+](=O)[O-])c(NCCCC(=O)O)c1`, the inhibition is -6.3% (inactive).

Take `CCOc1ccccc1NC(=O)CSc1nnc(C)c(=O)n1N`: the inhibition was -13.8% (inactive).

Turning to `O=C(Nc1nnc(-c2cccs2)o1)C(c1ccccc1)c1ccccc1`, the inhibition was 9.32% (inactive).

As to `C#CCn1c(=NC(=O)c2cccc([N+](=O)[O-])c2)sc2cccc(F)c21`, the inhibition is 13.5% (inactive).

Take `CCOC(=O)N1CCc2c(sc(NC(=O)c3ccc(Br)s3)c2-c2nc3ccccc3s2)C1`: the inhibition is 4.21% (inactive).

As for `Cn1c(=O)[nH]c(=O)c2c1nc(SCC(N)=O)n2CC(O)COc1ccc(Cl)cc1` (stereo not given), the inhibition is -5.17% (inactive).

`Nc1nc2c(s1)CCCC2`: the inhibition is 16.9% (inactive).

For the molecule `COC(=O)C(C)Sc1nnc(Cc2cc(=O)[nH]c(=O)[nH]2)n1-c1ccc(Cl)cc1` (stereo not given), the inhibition was -6.18% (inactive).

With `Cc1ccc(-n2c(=O)[nH]c3c(C(N)=O)nc(-c4ccc(C(C)C)cc4)nc32)cc1C`, the inhibition is -7.6% (inactive).

`COc1ccc(-n2nc3c(c2NC(=O)Cc2cccs2)CSC3)cc1`: the inhibition was -3.68% (inactive).

Consider `Cc1cccc(NC(=O)C2C(=O)CN(c3ccccc3)C2=O)c1` (stereo not given), for which the inhibition was -3.29% (inactive).

Consider `O=C(/C=C/c1ccccc1Cl)Nc1nc(-c2nc3ccccc3s2)cs1`, for which the inhibition is -0.67% (inactive).

On to `COc1ccc(OC)c(-c2nnc(NC(=O)C(C)Sc3ccccc3)s2)c1` (stereo not given), for which the inhibition was -0.69% (inactive).

As to `COc1ccc(Nc2nc(N3CCN(c4cccc(Cl)c4)CC3)nc3nccnc23)cc1`, the inhibition is 9.83% (inactive).

On to `CCN(CC)CCCNc1ncnc2sc3c(c12)CC(C)CC3` (stereo not given), for which the inhibition is 5.59% (inactive).

Turning to `COc1cc(C(=O)NC(=S)Nc2cccc3c2C(=O)NC3=O)cc(OC)c1OC`, the inhibition was -8.66% (inactive).

Regarding `Cn1c(=O)c2c(nc(SCCN3CCOCC3)n2Cc2ccccc2)n(C)c1=O`, the inhibition is 0.8% (inactive).

Consider `COc1ccc(C(=O)c2cn(CC(=O)Nc3ccc(F)cc3)c3ccc(F)cc3c2=O)cc1`, for which the inhibition is 9.54% (inactive).

For `CC1(C)Cc2c(sc(NC(=O)/C=C/c3ccccc3)c2C#N)C(C)(C)N1`, the inhibition is -4.69% (inactive).

In the case of `COc1ccc(CC(=O)NCCc2cc3ccc(C)cc3[nH]c2=O)cc1OC`, the inhibition is 11.1% (inactive).

In the case of `CC1(C)COc2ccc(NC(=O)Cc3cccs3)cc2NC1=O`, the inhibition was 6.11% (inactive).

In the case of `CCS(=O)(=O)c1cccc(C(=O)Nc2sc(C)c(C)c2C(=O)NC)c1`, the inhibition was -4.86% (inactive).

On to `CCOC(=O)N1CCN(C(=O)COc2cccc3c2CCN(CC)C3=O)CC1`, for which the inhibition is -2.11% (inactive).

Regarding `Cn1c(Cn2c(=O)sc3ccccc32)nnc1SCC(=O)Nc1ccc2c(c1)OCO2`, the inhibition was -4.61% (inactive).

Regarding `CC(C)N1CCc2c(sc(NC(=O)c3ccccc3Oc3ccccc3)c2C(N)=O)C1`, the inhibition was 81.6% (inactive).

`COC(=O)c1c(NC(=O)c2ccccc2)sc2c1CC(C)(C)NC2(C)C`: the inhibition is 16.8% (inactive).

As to `Cc1ccc(NC(=O)CSc2nccn(-c3ccc(F)cc3)c2=O)c(C)c1`, the inhibition was -11.8% (inactive).

On to `CNC(=O)C(=O)c1c[nH]c2ccccc12`, for which the inhibition was 4.99% (inactive).

Consider `CC1CCCCN1c1ncnc(N)c1[N+](=O)[O-]` (stereo not given), for which the inhibition was 1.66% (inactive).

As to `CC1(C)Cc2c(sc(NC(=O)c3cccc(F)c3)c2C#N)C(C)(C)N1`, the inhibition was -10.1% (inactive).

Turning to `Cc1nnc(SCc2ccc([N+](=O)[O-])cc2)n(N)c1=O`, the inhibition was 1.18% (inactive).

Take `O=C1/C(=C/c2ccc(Br)cc2)Oc2cc(O)ccc21`: the inhibition was 8.31% (inactive).

In the case of `COc1ccc(CNc2nc3c(-c4ccc(Cl)cc4)nnn3c3ccccc23)cc1`, the inhibition was 4.87% (inactive).

Regarding `O=C(Nc1nc2c(cc3c4c(cccc42)CC3)s1)C(c1ccccc1)c1ccccc1`, the inhibition was 10.3% (inactive).

Consider `Cc1cc(OC(=O)C23CC4CC(CC(C4)C2)C3)c([N+](=O)[O-])c(=O)[nH]1`, for which the inhibition was 2.01% (inactive).

As to `C=CCn1c(N(C)C)nc2c1c(=O)[nH]c(=O)n2C`, the inhibition is -2.63% (inactive).

For the molecule `CCOc1ccccc1NC(=O)c1oc2ccccc2c1NC(=O)COc1ccccc1`, the inhibition is 10.5% (inactive).

For the molecule `COc1ccc(Cn2cc(C(=O)c3ccc(Cl)cc3)c(=O)c3cc4c(cc32)OCCO4)cc1`, the inhibition is 14.9% (inactive).

With `CCOc1ccc(C(=O)Nc2c3c(nn2C(C)(C)C)CS(=O)C3)cc1` (stereo not given), the inhibition was 6.89% (inactive).

With `CCCC(=O)Nc1nnc(-c2cccc(C)c2)s1`, the inhibition was 5.77% (inactive).

With `COC(=O)c1ccc(NC(=O)CSc2nnc(C)c(=O)n2N)cc1`, the inhibition was 6.15% (inactive).

`Cc1ccc(NC(=O)CSc2nnc(CCC(=O)O)c(=O)[nH]2)cc1C`: the inhibition is -8.56% (inactive).

For `O=c1cnnc(N/N=C/c2ccc(O)cc2O)[nH]1`, the inhibition is 45.3% (inactive).

As to `O=C1C(=O)N(CCCN2CCOCC2)C(c2cccc(F)c2)/C1=C(\O)c1ccncc1` (stereo not given), the inhibition was -3.95% (inactive).

As to `CCOc1ccc(N2CC(NC(=O)Nc3cccc(C)n3)CC2=O)cc1` (stereo not given), the inhibition is 8.06% (inactive).

`O=S(=O)(Nc1cc(Sc2ncn[nH]2)c(O)c2ccccc12)c1ccc(F)cc1`: the inhibition was -6.45% (inactive).

Regarding `COc1ccccc1NC(=O)CCCN1C(=O)c2cccc3cccc(c23)C1=O`, the inhibition is 16.8% (inactive).

Regarding `COc1ccccc1NC(=O)c1oc2ccccc2c1NC(=O)c1ccc(Cl)c([N+](=O)[O-])c1`, the inhibition is 3.99% (inactive).

For `COc1ccc(OCC(=O)N/N=C/c2ccccc2O)cc1`, the inhibition is -13% (inactive).

For the molecule `O=C(/C=C/c1cccs1)Nc1nncs1`, the inhibition is -2.33% (inactive).

As to `COc1cccc2c1OC(c1ccncc1)N1N=C(c3cc(C)ccc3O)CC21` (stereo not given), the inhibition was 0.62% (inactive).

For `Cc1ccccc1NC(=O)CSc1nnc(Cn2c(=O)sc3ccccc32)n1C`, the inhibition is -1.23% (inactive).

Consider `COc1ccc(-n2c(=O)[nH]c3c(C(N)=O)nc(-c4ccncc4)nc32)cc1`, for which the inhibition is 1.06% (inactive).

As for `CC(C)c1nnc(SCc2c(Cl)ccc(Cl)c2Cl)n1N`, the inhibition was -13.8% (inactive).

With `O=C(Nc1ccc2c(c1)OCO2)c1cnc2n(c1=O)CCS2`, the inhibition is 0.45% (inactive).

`Cc1nnc(NC(=O)CSc2nc3c(c(=O)n2-c2ccccc2)SCC3)s1`: the inhibition was -2.21% (inactive).

As for `Cc1oc2c(CN3CCN(C)CC3)c(O)ccc2c(=O)c1-c1nc2ccccc2s1`, the inhibition was -15.1% (inactive).

As to `Cc1ccc(CSc2nc3c([nH]2)c(=O)n(C)c(=O)n3C)cc1`, the inhibition was 6.64% (inactive).

Take `NC(=O)c1oc2ccccc2c1NC(=O)c1ccc(Cl)s1`: the inhibition is 14.6% (inactive).

As to `Nc1nc(SCC(=O)Nc2ccc(F)cc2F)[nH]c(=O)c1NC(=O)c1ccc(Br)cc1`, the inhibition is -9.37% (inactive).

On to `Cc1cc2nnc(SCC(=O)Nc3ccccc3)n2c2ccccc12`, for which the inhibition was 0.4% (inactive).

For `COc1cccc(NC(=O)Nc2nc3c(s2)C(=O)CC(C)(C)C3)c1`, the inhibition was 8.4% (inactive).

Consider `CCN(c1ncnc(N)c1[N+](=O)[O-])C1CCCCC1`, for which the inhibition is 5.41% (inactive).

`COc1ccc(NC(=O)CSc2nnc3ccc(-c4ccncc4)nn23)cc1`: the inhibition is -9.39% (inactive).

In the case of `O=C(CSc1nnc2[nH]c(=O)ccn12)Nc1ccc([N+](=O)[O-])cc1`, the inhibition was -13.1% (inactive).

`CN(CCC#N)c1ccc(C=C2C(=O)NC(=S)NC2=O)cc1`: the inhibition was 5.58% (inactive).

As for `COC(=O)C1=C(C)NC(=O)NC1c1ccc(Cl)cc1` (stereo not given), the inhibition is 1.95% (inactive).

For `CC(C)CCSc1nc2c(c(=O)[nH]c(=O)n2C)n1CC(O)COc1ccc(Cl)cc1` (stereo not given), the inhibition is 21.4% (inactive).

On to `COc1cccc(N2CC(C)Cn3c2nc2c3c(=O)[nH]c(=O)n2C)c1` (stereo not given), for which the inhibition was 0.57% (inactive).

Turning to `CC1Cc2nc(SCc3ccccn3)n(-c3ccc(F)cc3)c(=O)c2S1` (stereo not given), the inhibition is 20% (inactive).

Consider `Cc1cccc(-n2ccnc2SCC(=O)Nc2nc3ccccc3s2)c1C`, for which the inhibition is 4.43% (inactive).

(Values after PubChem BioAssay AID2842 (Southern Research Institute, 2010).)
